Drawing on PubChem BioAssay (EPA / NIEHS), this text covers outcome and AC50 for 27 compounds.

“And” between values parts separate entries of the source, which are not always exact repeats. Equal values may be shown once. Records with an inconclusive call do not appear. The source made the active and inactive calls. How the source made its calls: active means hit-call score of the fitted dose curve at least 0.9, where 1 is the maximum; inconclusive means response in the unintended direction; inactive means score below 0.9.

Chain of rat CYP2C12, Cyp2c12 (gene 25011) (P11510 whole entry, looked up): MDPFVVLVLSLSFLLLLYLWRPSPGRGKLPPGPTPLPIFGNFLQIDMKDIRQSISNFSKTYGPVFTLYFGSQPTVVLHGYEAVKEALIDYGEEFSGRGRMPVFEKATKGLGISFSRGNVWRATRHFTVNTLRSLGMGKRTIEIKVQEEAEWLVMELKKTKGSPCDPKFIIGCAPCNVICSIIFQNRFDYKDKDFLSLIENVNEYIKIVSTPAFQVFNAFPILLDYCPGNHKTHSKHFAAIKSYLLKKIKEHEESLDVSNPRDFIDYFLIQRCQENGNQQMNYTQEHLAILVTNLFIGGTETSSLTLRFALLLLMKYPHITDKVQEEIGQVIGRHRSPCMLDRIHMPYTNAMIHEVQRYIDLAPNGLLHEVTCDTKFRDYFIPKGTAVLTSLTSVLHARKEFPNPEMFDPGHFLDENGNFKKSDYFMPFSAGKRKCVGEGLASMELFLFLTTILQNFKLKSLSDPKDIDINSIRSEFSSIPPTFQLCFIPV
Chain of rat CYP2D2, Cyp2d26 (gene 25053) (P10634 whole entry, looked up, canonical isoform): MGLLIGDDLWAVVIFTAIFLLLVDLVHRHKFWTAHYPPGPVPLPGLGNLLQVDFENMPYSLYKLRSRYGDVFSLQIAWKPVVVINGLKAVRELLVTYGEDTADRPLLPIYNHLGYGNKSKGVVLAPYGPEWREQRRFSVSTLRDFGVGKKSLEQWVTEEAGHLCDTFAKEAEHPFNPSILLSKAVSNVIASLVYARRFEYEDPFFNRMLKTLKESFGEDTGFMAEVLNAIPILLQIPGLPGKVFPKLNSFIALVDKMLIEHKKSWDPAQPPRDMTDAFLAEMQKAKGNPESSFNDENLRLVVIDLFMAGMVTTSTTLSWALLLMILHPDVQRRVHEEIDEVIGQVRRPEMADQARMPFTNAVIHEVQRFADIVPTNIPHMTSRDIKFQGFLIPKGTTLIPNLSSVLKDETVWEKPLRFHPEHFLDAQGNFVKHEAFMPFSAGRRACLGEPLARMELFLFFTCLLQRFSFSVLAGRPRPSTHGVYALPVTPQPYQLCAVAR
Chain of rat CYP2C11, Cyp2c11 (gene 29277) (P08683 whole entry, looked up): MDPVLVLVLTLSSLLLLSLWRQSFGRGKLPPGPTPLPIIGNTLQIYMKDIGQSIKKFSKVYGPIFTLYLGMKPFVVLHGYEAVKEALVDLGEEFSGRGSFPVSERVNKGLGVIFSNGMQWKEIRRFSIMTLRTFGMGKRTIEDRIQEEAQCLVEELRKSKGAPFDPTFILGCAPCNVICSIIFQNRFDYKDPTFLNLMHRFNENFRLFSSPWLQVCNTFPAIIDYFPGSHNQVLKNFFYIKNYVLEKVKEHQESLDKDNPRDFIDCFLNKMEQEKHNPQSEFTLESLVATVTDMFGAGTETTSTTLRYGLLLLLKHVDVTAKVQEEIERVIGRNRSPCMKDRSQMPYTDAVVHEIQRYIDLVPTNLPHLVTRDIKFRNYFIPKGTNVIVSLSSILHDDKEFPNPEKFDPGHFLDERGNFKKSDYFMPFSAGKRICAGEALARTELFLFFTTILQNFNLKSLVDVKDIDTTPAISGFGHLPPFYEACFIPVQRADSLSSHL

One test has as its system rat CYP2B1, gene 24300. Description: NVS_ADME_rCYP2B1: NovaScreen (NVS) CYP450-related Enzyme Activity (ADME) Assay for rat CYP2B1 (AID 2283117). The essentials:
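Cell-free fluorescence enzyme assay, recombinant rat CYP2B1, 0.75 h after dosing. Single-concentration duplicates at 10 uM preceded concentration series (max 20 uM) for actives; acetonitrile as negative-control baseline.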
With `C=C(C)[C@H]1Cc2c(ccc3c2O[C@@H]2COc4cc(OC)c(OC)cc4[C@@H]2C3=O)O1`, the compound was called inactive.
For orientation: AC50 means the midpoint of the concentration-response curve, whichever way the signal moves. As for `CCCOCC(=Nc1ccc(Cl)cc1C(F)(F)F)n1ccnc1`, the AC50 was 279 nM (active).
For `CC(C)N(C(=O)SCC(Cl)=C(Cl)Cl)C(C)C`, the call was inactive.
On to `CCOP(=S)(OCC)Oc1ccc2c(C)c(Cl)c(=O)oc2c1`, for which the half-maximal activity concentration (AC50) is 914 nM (active).
Consider `CC(C1CC1)C(O)(Cn1cncn1)c1ccc(Cl)cc1` (stereo not given), for which the half-maximal activity concentration (AC50) was 401 nM (active) and 1.61 µM (active).
Regarding `CCc1cccc(CC)c1N(COC)C(=O)CCl`, the half-maximal activity concentration (AC50) is 3440 nM (active).
For `C[Si](Cn1cncn1)(c1ccc(F)cc1)c1ccc(F)cc1`, the half-maximal activity concentration (AC50) is 37.1 nM (active).
`CCc1cccc(C)c1N(C(=O)CCl)C(C)COC` (stereo not given): the AC50 is 6430 nM (active).
On the same count and under the same terms, next, `CCOP(=S)(OCC)Oc1ccc([N+](=O)[O-])cc1`: 559 nM (active).
Take `CCOC(=O)CC(SP(=O)(OC)OC)C(=O)OCC` (stereo not given): the compound was called inactive.
On to `CCCCOC(=O)c1ccccc1C(=O)O`, for which the outcome was inactive.
On the same count and under the same terms, with `Nc1c(Cl)cc([N+](=O)[O-])cc1Cl` the entry was “inactive”.
With `FC(F)C(F)(F)OCC(Cn1cncn1)c1ccc(Cl)cc1Cl` (stereo not given), the AC50 is 452 nM (active).

The target of the next test is rat CYP2C11, Cyp2c11 (gene 29277) (UniProt P08683). Description: NVS_ADME_rCYP2C11: NovaScreen (NVS) CYP450-related Enzyme Activity (ADME) Assay for rat CYP2C11 (AID 2283118). Put shortly:
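Screened first at 10 uM in duplicate, hits followed by concentration-response. Recombinant rat enzyme activity monitored by fluorescence 0.33 h post-dosing, normalised to acetonitrile negative control.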
`O=[N+]([O-])c1cc(C(F)(F)F)c(Cl)c([N+](=O)[O-])c1Nc1ncc(C(F)(F)F)cc1Cl`: the AC50 was 2.91 µM (active).
On to `CCCSP(=O)(OCC)Oc1ccc(Br)cc1Cl` (stereo not given), for which the concentration at half-maximal activity (AC50) was 0.226 µM (active).
The same measure, in the same setting: with `C=C(C)[C@H]1Cc2c(ccc3c2O[C@@H]2COc4cc(OC)c(OC)cc4[C@@H]2C3=O)O1` the figure was 5.05 µM (active); with `CCCOCC(=Nc1ccc(Cl)cc1C(F)(F)F)n1ccnc1`, 0.798 µM (active).
The same measure, in the same setting: next, `CCOP(=S)(OCC)Oc1ccc2c(C)c(Cl)c(=O)oc2c1`: 1.2 µM (active).
Regarding `CC(C1CC1)C(O)(Cn1cncn1)c1ccc(Cl)cc1` (stereo not given), the AC50 was 1.69 µM (active).
Consider `C#CCC1=C(C)C(OC(=O)C2C(C=C(C)C)C2(C)C)CC1=O` (stereo not given), for which the compound was called inactive.
In the case of `C[Si](Cn1cncn1)(c1ccc(F)cc1)c1ccc(F)cc1`, the half-maximal activity concentration (AC50) is 0.25 µM (active).
In the case of `CCOP(=S)(OCC)Oc1ccc([N+](=O)[O-])cc1`, the AC50 is 2.93 µM (active).
Consider `CCOC(=O)CC(SP(=O)(OC)OC)C(=O)OCC` (stereo not given), for which the AC50 was 8.37 µM (active).
As for `CCOP(=O)(NC(C)C)Oc1ccc(SC)c(C)c1` (stereo not given), the AC50 is 6.43 µM (active).
Same read-out and setting: with `FC(F)C(F)(F)OCC(Cn1cncn1)c1ccc(Cl)cc1Cl` (stereo not given) the figure was 0.732 µM (active); with `CCOP(=O)(SC(C)CC)N1CCSC1=O` (stereo not given), 3.88 µM (active).

For another test, the target named is rat CYP2C12, Cyp2c12 (gene 25011) (UniProt P11510). Description: NVS_ADME_rCYP2C12: NovaScreen (NVS) CYP450-related Enzyme Activity (ADME) Assay for rat CYP2C12 (AID 2283119). How it is done:
NVS_ADME_rCYP2C12 is a biochemical, single-readout assay that uses extracted gene-proteins in a cell-free assay. Measurements were taken 0.5 hour after chemical dosing in a 96-well plate.NVS_ADME_rCYP2C12 is one of one assay component(s) measured or calculated from the NVS_ADME_rCYP2C12 assay. It is designed to make measurements of enzyme activity, a form of enzyme reporter, as detected with fluorescence intensity signals by Fluorescence technology.Data from the assay component NVS_ADME_rCYP2C12 was analyzed into 1 assay endpoint. This assay endpoint, NVS_ADME_rCYP2C12, was analyzed in the positive analysis fitting direction relative to Acetonitrile as the negative control and baseline of activity. Using a type of enzyme reporter, loss-of-signal activity can be used to understand changes in the enzymatic activity as they relate to the gene Cyp2c12. Furthermore, this assay endpoint can be referred to as a primary readout, because this assay has produced multiple assay endpoints where this one serves a enzymatic activity function. To generalize the intended target to other relatable targets, this assay endpoint is annotated to the cyp intended target family, where the subfamily is xenobiotic metabolism.
Binding assays used specific radioligands (tritiated, iodinated) with non-radioactive competitive displacement ligands in agonist or antagonist protocols (as indicated) and various reference compounds and inhibitors to titrate specific binding to receptors and transporters. Most enzyme assays (CYPs, kinases, phosphatases, proteases, HDACs) used recombinant protein and specific substrates (fluorescence mostly, some colorimetric and radioactive) and inhibitors, followed by a biochemical separation of substrate and product. All assays for the biochemical HTS were initially run in duplicate at a single concentration (10 uM for CYP450 assays and 25 uM for all others). […] Each assay was run with positive and negative controls, and concurrent controls on every plate. The follow-up (secondary) screen tested active chemical-pairs in concentration series, as well as a few additional assays not tested in the primary screen, some selected negative inactives, and several cases re-run in the concentration series for confirmatory purposes.
Turning to `O=[N+]([O-])c1cc(C(F)(F)F)c(Cl)c([N+](=O)[O-])c1Nc1ncc(C(F)(F)F)cc1Cl`, the outcome was inactive.
Regarding `CCCOCC(=Nc1ccc(Cl)cc1C(F)(F)F)n1ccnc1`, the concentration at half-maximal activity (AC50) is 2.46 µM (active).
On the same count and under the same terms, next, `CCOP(=S)(OCC)Oc1ccc2c(C)c(Cl)c(=O)oc2c1`: 0.799 µM (active); `CC(C1CC1)C(O)(Cn1cncn1)c1ccc(Cl)cc1` (stereo not given): 3.71 µM (active); `C[Si](Cn1cncn1)(c1ccc(F)cc1)c1ccc(F)cc1`: 4.13 µM (active).
Regarding `S=C1NCCN1`, the compound was called inactive.
In the case of `CSC1=N[C@@](C)(c2ccccc2)C(=O)N1Nc1ccccc1`, the AC50 was 8 µM (active).
For `CCOP(=S)(OCC)Oc1ccc([N+](=O)[O-])cc1`, the AC50 was 6.18 µM (active).
Take `FC(F)C(F)(F)OCC(Cn1cncn1)c1ccc(Cl)cc1Cl` (stereo not given): the concentration at half-maximal activity (AC50) is 3.95 µM (active).

Another test deals with rat CYP2C6, gene 293989. Description: NVS_ADME_rCYP2C6: NovaScreen (NVS) CYP450-related Enzyme Activity (ADME) Assay for rat CYP2C6 (AID 2283120). Put shortly: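 Compounds first tested in duplicate at 10 uM, hits (e.g. 30% inhibition) re-run in singleton dose series to a 20 uM top concentration. Enzyme activity of recombinant rat CYP2C6 measured via fluorescent substrate turnover after 1 h; acetonitrile baseline.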
On to `CCCSP(=O)(OCC)Oc1ccc(Br)cc1Cl` (stereo not given), for which the half-maximal activity concentration (AC50) is 8.28 µM (active).
On the same count and under the same terms, next, `CCCOCC(=Nc1ccc(Cl)cc1C(F)(F)F)n1ccnc1`: 0.976 µM (active); `CCOP(=S)(OCC)Oc1ccc2c(C)c(Cl)c(=O)oc2c1`: 0.452 µM (active).
Still for that read-out and setting: next, `C[Si](Cn1cncn1)(c1ccc(F)cc1)c1ccc(F)cc1`: 0.519 µM (active).
Same read-out and setting: with `COc1ccc(C(=CC(=O)N2CCOCC2)c2ccc(Cl)cc2)cc1OC` the figure was 3.98 µM (active).
Consider `CCOP(=S)(OCC)Oc1ccc([N+](=O)[O-])cc1`, for which the AC50 is 0.108 µM (active).
On the same count and under the same terms, next, `CCOC(=O)CC(SP(=O)(OC)OC)C(=O)OCC` (stereo not given): 5.32 µM (active).
Turning to `FC(F)C(F)(F)OCC(Cn1cncn1)c1ccc(Cl)cc1Cl` (stereo not given), the concentration at half-maximal activity (AC50) is 1.68 µM (active).
On the same count and under the same terms, with `CCOP(=O)(SC(C)CC)N1CCSC1=O` (stereo not given) the figure was 5.01 µM (active).

A further test deals with rat CYP2D1, Cyp2d1 (gene 266684) (UniProt P10633). Description: NVS_ADME_rCYP2D1: NovaScreen (NVS) CYP450-related Enzyme Activity (ADME) Assay for rat CYP2D1 (AID 2283122). The essentials: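 Rat CYP2D1 enzyme activity measured by fluorescence intensity in a cell-free format, 0.75 h post-dosing, acetonitrile as negative control. Screening at 10 uM in duplicate, with actives followed in concentration series up to 20 uM.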
Chain of rat CYP2D1, Cyp2d1 (gene 266684) (P10633 whole entry, looked up): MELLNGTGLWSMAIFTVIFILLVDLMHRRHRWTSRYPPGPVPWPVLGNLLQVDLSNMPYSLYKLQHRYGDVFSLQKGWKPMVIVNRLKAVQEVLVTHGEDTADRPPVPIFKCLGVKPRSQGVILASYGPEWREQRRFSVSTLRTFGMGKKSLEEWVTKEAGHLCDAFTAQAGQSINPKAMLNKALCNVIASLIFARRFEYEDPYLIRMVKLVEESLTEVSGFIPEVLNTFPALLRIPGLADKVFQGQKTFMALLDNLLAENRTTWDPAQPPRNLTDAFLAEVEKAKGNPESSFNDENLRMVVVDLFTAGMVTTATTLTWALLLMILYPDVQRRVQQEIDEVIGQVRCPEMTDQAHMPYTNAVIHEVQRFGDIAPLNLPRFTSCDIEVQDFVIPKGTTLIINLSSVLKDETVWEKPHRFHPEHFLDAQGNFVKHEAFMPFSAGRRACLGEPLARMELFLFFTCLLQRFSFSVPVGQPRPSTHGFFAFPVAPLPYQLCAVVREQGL
For `CCCOCC(=Nc1ccc(Cl)cc1C(F)(F)F)n1ccnc1`, the AC50 was 6.88 µM (active).
With `CCOP(=S)(OCC)Oc1ccc2c(C)c(Cl)c(=O)oc2c1`, the AC50 was 0.854 µM (active).
The same measure, in the same setting: next, `Cc1cc(C2CC2)nc(Nc2ccccc2)n1`: 6.96 µM (active).
On to `C[Si](Cn1cncn1)(c1ccc(F)cc1)c1ccc(F)cc1`, for which the AC50 is 4.3 µM (active).
Consider `CSC1=N[C@@](C)(c2ccccc2)C(=O)N1Nc1ccccc1`, for which the result was inactive.
`CCC(=O)Nc1ccc(Cl)c(Cl)c1`: the AC50 was 5.39 µM (active).
The same measure, in the same setting: next, `CCOP(=S)(OCC)Oc1ccc([N+](=O)[O-])cc1`: 10 µM (active); `FC(F)C(F)(F)OCC(Cn1cncn1)c1ccc(Cl)cc1Cl` (stereo not given): 7.86 µM (active).

In another test the target is rat CYP2D2, Cyp2d26 (gene 25053) (UniProt P10634). Description: NVS_ADME_rCYP2D2: NovaScreen (NVS) CYP450-related Enzyme Activity (ADME) Assay for rat CYP2D2 (AID 2283124). Put shortly:
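Single-concentration duplicate testing at 10 uM, followed by concentration-response (top 20 uM) for chemicals passing threshold. Enzyme activity of the recombinant rat isoform measured by fluorescence after 0.75 h, acetonitrile as baseline.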
Consider `CCCSP(=O)(OCC)Oc1ccc(Br)cc1Cl` (stereo not given), for which the AC50 is 8.58 µM (active).
As for `CCCOCC(=Nc1ccc(Cl)cc1C(F)(F)F)n1ccnc1`, the AC50 is 3.2 µM (active).
On to `CCOP(=S)(OCC)Oc1ccc2c(C)c(Cl)c(=O)oc2c1`, for which the outcome was inactive.
`CC(C1CC1)C(O)(Cn1cncn1)c1ccc(Cl)cc1` (stereo not given): the AC50 was 3.14 µM (active) and 4.54 µM (active).
Take `CNc1cnn(-c2cccc(C(F)(F)F)c2)c(=O)c1Cl`: the compound was classed as inactive.
Take `C[Si](Cn1cncn1)(c1ccc(F)cc1)c1ccc(F)cc1`: the AC50 is 1.87 µM (active).
On the same count and under the same terms, next, `CC[C@H](C)[C@H]1O[C@]2(C=C[C@@H]1C)C[C@@H]1C[C@@H](C/C=C(\C)[C@@H](O[C@H]3C[C@H](OC)[C@@H](O[C@H]4C[C@H](OC)[C@@H](NC)[C@H](C)O4)[C@H](C)O3)[C@@H](C)/C=C/C=C3\CO[C@@H]4[C@H](O)C(C)=C[C@@H](C(=O)O1)[C@]34O)O2`: 3.96 µM (active).
Consider `CCOP(=S)(OCC)Oc1ccc([N+](=O)[O-])cc1`, for which the result was inactive.
As to `CCOC(=O)CC(SP(=O)(OC)OC)C(=O)OCC` (stereo not given), the outcome was inactive.
As to `CCCCOC(=O)[C@@H](C)Oc1ccc(Oc2ccc(C#N)cc2F)cc1`, the AC50 is 12.1 µM (active).
Same read-out and setting: with `CC(C)=CC1C(C(=O)OCN2C(=O)C3=C(CCCC3)C2=O)C1(C)C` (stereo not given) the figure was 10 µM (active); with `CCOP(=O)(NC(C)C)Oc1ccc(SC)c(C)c1` (stereo not given), 5.06 µM (active).
On to `FC(F)C(F)(F)OCC(Cn1cncn1)c1ccc(Cl)cc1Cl` (stereo not given), for which the AC50 was 5.52 µM (active).
